Screening data (PubChem)
HT1080NT lethal: kills 2HG-producing HT-1080-NT fibrosarcoma cells | HT-1080-NT fibrosarcoma viability, CellTiter-Glo ATP luminescence, 48 h | AID 686970 | hit rate 1.6% among 360,000 | Potency, µM (top dose mostly 46.1 µM), without a hit: at the top dose activity, negative = less viability, usual class: cytotoxic;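 note: NT is the 2HG producing partner of a matched IDH1 knockdown line; potency is the fitted concentration of half-maximal effect; 0% = DMSO-treated cells and -100% = media-only wells without cells; nearly all actives have a fitted effect of over 55% in size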
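750 cells/well, RPMI + 5% FBS; 2 h settle, compound pin-transfer, 48 h at 37 degrees C. CellTiter-Glo 10 min RT, luminescence. Normalized to DMSO and media-only wells.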
HT1080 IDH1KD tx: kills HT-1080 cells with IDH1 knockdown; Potency, µM (highest dose often 46.1 µM), for inactives: top-dose activity, negative = toxicity, usual class: cytotoxic; hit rate 2% among 360,000; HT-1080 IDH1 knockdown viability, ATP luminescence, 48 h;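 note: potency is the fitted concentration of half-maximal effect; 0% = DMSO wells and -100% = cell-free medium wells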
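Viability of IDH1-knockdown HT-1080 fibrosarcoma cells was assessed by CellTiter-Glo after 48 h at 37 °C with titrated compound; concentration-effect curves were classified by fit quality and response size.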
TDP1 cell noCPT: qHTS for Inhibitors of human tyrosyl-DNA phosphodiesterase 1 (TDP1): qHTS in cells in absence of CPT; DT40 Tdp1-/- hTDP1 cells, no CPT, ATP luminescence, 48 h; AID 686978, 2013; Potency, µM (series often up to 46.2 µM), inactives show top-dose activity change, negative = growth inhibition, actives largely listed as inhibitors; hit rate 15% among 420,000; note: potency is the fitted concentration of half-maximal effect; nearly all actives have a fitted effect of over 55% in size
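Cells were dispensed at 400 per well, compounds added by pin tool, plates incubated ≥48 hr at 37 °C, then CellTiter-Glo added for 30 min at room temperature before luminescence reading. Line: DT40 Tdp1-/- complemented with hTDP1; camptothecin omitted.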
IL1B secr inh: blocks inflammasome-driven IL-1 beta release; THP-1 LPS/ATP IL-1B secretion, AlphaLISA, 16 h; hits give low values; activity change, % at 57.5 µM; hit rate 4.7% among 360,000; in the data active = activity change below about -50%; inconclusive = mostly about -30% to -49%
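THP-1 cells pretreated 1 hr with compounds (up to 57.5 uM final), then stimulated with LPS (250 ng/mL final) plus ATP (1.25 mM final); secreted IL-1B measured by AlphaLISA after 16 hr, decreased signal indicating inhibition.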
TDP1 cell CPT: growth inhibition of DT40 Tdp1-/-;hTDP1 cells with camptothecin (screen for TDP1 inhibitors); hit rate 12% among 420,000; Potency, µM (highest dose often 46.2 µM), inactives show at the top dose activity change, negative = growth inhibition, hits mostly inhibitors; AID 686979; chicken DT40 Tdp1-/-;hTDP1 cells + 20 nM CPT, ATP luminescence, 48 h; note: potency is the fitted concentration of half-maximal effect; nearly all actives have a fitted effect of over 55% in size
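Chicken DT40 Tdp1-/- cells stably complemented with human TDP1 were seeded at 400 cells/well in medium containing 20 nM camptothecin, exposed to pin-transferred compounds, and grown at 37 °C for at least 48 hr. Viability was read as ATP luminescence.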
* hit, by the source's call; ? = inconclusive; . = no result given; [ ] = remark or other dose. Most compounds without a hit are left out; they make up all but 19% or so of the library. Unless noted, calls come from the whole dose curve; as a rule, active = well fitted curve in the direction sought with a large enough effect; inconclusive = small, poorly fitted or top-dose-only effect, or another doubt; inactive = no such curve, though single readings can be large; an effect the other way counts as inactive or inconclusive. Unless noted, % is set by controls: 0 for no effect and ±100 for the full control effect.

SMILES | HT1080NT lethal | HT1080 IDH1KD tx | TDP1 cell noCPT | IL1B secr inh | TDP1 cell CPT
CCCc1nc2cc3c(cc2[nH]1)n(C)c(=O)n3C | 27.4% | ? | 17.5% | 7.7 | 9.1%
CC1(C(=O)NCc2ccccc2Br)CCN1Cc1ccc(-c2ccccn2)cc1 (configuration not stated) | ? | ? | 18.4µM* | -28.9 | 14.6µM*
CC(=O)c1cccc(NC(=O)COc2ccc3oc(=O)cc(C)c3c2)c1 | 0.5% | 1.3% | ? | -3.0 | 18.4µM*
COc1ccc2cc(C3CC=C(CO)CN3S(=O)(=O)c3ccccc3[N+](=O)[O-])n(C(=O)OC(C)(C)C)c2c1 (configuration not stated) | ? | ? | 20.6µM* | -17.1 | 23.1µM*
CC(Cc1cccs1)NC(=O)Nc1ccccc1 (configuration not stated) | 9.5% | 1.2% | -8.9% | -11.5 | -28.0%
O=C(Cn1nc(-c2ccccc2)c2ccccc2c1=O)Nc1ccc(O)cc1 | 28.3% | 3.8% | -2.9% | 2.9 | -4.1%
COc1ccc(CCNC(=O)CCCn2c(=O)c3ccccc3n(Cc3c(C)cc(C)cc3C)c2=O)cc1OC | . | . | 2.2% | . | 2.0%
O=C(CCc1c[nH]c2ccccc12)NCC(=O)Nc1ccc(F)c(F)c1F | 3.5% | 10.3% | 0.5% | 10.8 | 14.7%
COc1ccc(N(C)S(=O)(=O)c2ccc(Cl)c(C(=O)NCC(C)(C)N3CCOCC3)c2)cc1 | 12.0% | -6.7% | 9.2µM* | 0.0 | 9.2µM*
O=C(NCCN1CCC(n2c(=O)[nH]c3ccccc32)CC1)c1ccc(F)cc1Cl | 1.1% | 6.2% | ? | -9.8 | ?
CN(Cc1nc2ccccc2c(=O)[nH]1)C(=O)C1CC(=O)N(c2cccc3ccccc23)C1 (configuration not stated) | -14.4% | -19.7% | ? | 16.9 | ?
NC(=O)C1CCN(C(=O)CCCCCn2c(=O)[nH]c3ccsc3c2=O)CC1 | 9.6% | 10.2% | -1.3% | 1.5 | 0.9%
CC(C)(C)C(=O)Nc1cccc(C(=O)OCc2cc(=O)n3nc(C4CCCCC4)sc3n2)c1 | . | . | -2.9% | . | 5.4%
CC(=O)O[C@]1(C(C)=O)CC[C@H]2[C@@H]3C=CC4=CC(=O)C=C[C@]4(C)[C@H]3CC[C@@]21C | -3.4% | -1.2% | 14.6µM* | -25.2 | ?
CC(C)NS(=O)(=O)c1ccc(NC(=O)C(C)OC(=O)C2CCC2)cc1 (configuration not stated) | 16.1% | 0.0% | -22.2% | 15.7 | -2.2%
CCOc1ccc(S(=O)(=O)N(C(=O)c2ccco2)c2cc3sc(=O)oc3c3ccccc23)cc1 | ? | -27.0% | ? | -94.8* | 18.4µM*
Cc1ccc(NC(=O)Cn2c(=O)n(CCC(=O)NCc3ccccc3Cl)c(=O)c3ccccc32)c(C)c1 | . | . | -0.7% | . | -6.4%
COc1cc2ccccc2cc1C(=O)N1CCN(c2nc3ccc(F)cc3s2)CC1 | . | . | 14.6µM* | . | 16.4µM*
COc1cc(OC)cc(C(=O)NCCC(c2ccccc2)c2ccccc2)c1 | -1.0% | 0.0% | ? | -12.3 | ?
COc1ccc(-c2cc(NC=O)c3ncc(-c4cc(OC)c(OC)c(OC)c4)n3c2)cc1 | ? | ? | 0.206µM* | 108.1 | 0.146µM*
Cc1ccc(C2CC(=O)C=C(NCc3ccccc3)C2)cc1 (configuration not stated) | ? | 20.6µM* | 4.61µM* | -17.1 | 5.17µM*
COc1cccc(CNC(=O)C2CCN(S(=O)(=O)c3ccc(-n4cnnn4)cc3)CC2)c1 | 5.5% | 1.7% | -14.4% | -1.7 | 1.7%
O=C(COc1ccc(Br)cc1)Nc1ccc(Cc2ccncc2)cc1 | 19.8% | 5.7% | 0.9% | -11.3 | 2.2%
CN1c2ccccc2N(C)C1c1ccc2c(c1)OCO2 | -16.7% | ? | 16.4µM* | 29.1 | 23.1µM*
CCN1CCN(c2ccc(S(=O)(=O)N3CCOCC3)cc2NC(=O)CC(C)C)CC1 | 6.0% | -11.0% | 4.4% | 6.2 | 2.8%
SMILES | HT1080NT lethal | HT1080 IDH1KD tx | TDP1 cell noCPT | IL1B secr inh | TDP1 cell CPT
COc1cc([N+](=O)[O-])cc(/C=N/NC(=O)c2ccc(NC(=O)c3ccc(C)cc3)cc2)c1O | ? | ? | 4.11µM* | 72.7 | 2.91µM*
Cn1cc(-c2ccc3c(c2)OCO3)c2ccccc21 | 5.6% | 11.0% | 4.5% | -12.6 | 2.4%
CCCCOc1ccc(C(=O)NCCOc2cccc(OC)c2)cc1 | -0.1% | 0.0% | -22.0% | -5.9 | -17.5%
C=CCn1c(=O)c2c(nc(Br)n2Cc2ccccc2Cl)n(C)c1=O | -13.1% | -4.4% | ? | -1.4 | 18.4µM*
CCCCOc1ccc(S(=O)(=O)NC(=O)C2(C)CCN2C(=O)Cc2cccs2)cc1 (configuration not stated) | 15.0% | -0.1% | -5.8% | 0.0 | -13.5%
CCCSc1ccc([C@@H]2[C@H]3C(=O)N(CC)C(=O)[C@H]3[C@]3(C(=O)OC)CCCCN23)cc1 | -4.3% | -0.9% | 16.4µM* | -8.8 | ?
Cn1c(Oc2ccc(F)cc2F)c(C=O)c2ccccc21 | -11.4% | 11.7% | ? | -87.9* | -12.2%
CCc1nc(NCCCn2ccnc2)c2oc3ccccc3c2n1 | -3.2% | -5.9% | ? | -17.5 | ?
COc1ccc(NC(=O)c2cn3c4c(ccc(Cl)c4c2=O)OC(C)C3)cc1OC (configuration not stated) | . | . | ? | . | -8.7%
C/C=C(/CCC1NCCc2c1[nH]c1ccccc21)[Si](C)(C)C (configuration not stated) | ? | ? | 2.91µM* | -99.4* | 3.26µM*
COCc1c(C(=O)N2CCN(C3CCCC3)CC2)cnn1-c1ncc2c(n1)-c1ccccc1CCC2 | . | . | -28.3% | . | 8.4%[9.04 µM]
O=C(c1c(F)cccc1F)N(Cc1ccccn1)C1CC1 | -4.1% | 15.2% | ? | 17.9 | -25.6%
O=S(=O)(NCCN1CCCC1)c1ccc(Br)cc1 | -9.1% | 1.5% | -1.2% | -4.8 | -14.5%
COc1ccc(CCNC(=O)c2cc(=O)c3cc(C)ccc3o2)cc1 | -2.4% | -2.1% | 13µM* | 0.6 | 23.1µM*
CCC(CC)C(=O)Nc1ccc2nc(SCC(=O)N3CCc4ccccc43)sc2c1 | . | . | 5.17µM* | . | 4.61µM*
CCOC(=O)C1(C)CCCN1C(=O)c1ccc2ccccc2c1 (configuration not stated) | 7.7% | 8.3% | 18.4µM* | 2.1 | ?
COc1ccc(-n2nc3c(N4CCCC(C(=O)NCCc5ccc(C)cc5)C4)nnc(C)c3c2C)cc1 (configuration not stated) | . | . | 3.66µM* | . | 3.26µM*
O=C1[C@H](Cc2ccccc2)NCCCC[C@H](c2ccco2)N1Cc1ccccc1 | ? | ? | 20.6µM* | -21.6 | 13µM*
COc1ccccc1CN1CCN(C(=O)c2cccc3ccccc23)CC1 | 2.8% | 1.3% | ? | -11.2 | -11.2%
